Measured values as given in a collection of fitness landscapes (doi:10.1016/j.celrep.2020.107928).
Over roughly 81,000 sequences, “one-hybrid fitness for binding NBS DNA” has its median near -0.1; the highest 2% begin near 0.36. What follows is part of a selection rich in the highest values, with near analogues and random picks from the rest.

B1: Caulobacter ParB omega fusion; a variant is named by its letters at X, in order, B8GW30 (parent)
chain: MESVVVGEPGMSEGRRGLGRGLSALLGEVDAAPAQAPGEQLGGSREAPIEILQRNPDQPRRTFREEDLEDLSNSIREKGVLQPILVRPSPDTAGEYQIVAGERAWRAAQRAGLKTVPIMVRELDDLAVLEIGIIENVQRADLNVLEEALSYKVLMEKFERTQENIAQTIGKSXSHVANXMRLLXLPDEVQSYLVSGELTAXHARAIAAAADPVALAKQIIEGGLSVRETEALARKAPNLSAGKSKGGRPPRVKDTDTQALESDLSSVLGLDVSIDHRGSTGTLTITYATLEQLDDLCNRLTRGI

Variants of: B1
Assay: one-hybrid fitness for binding NBS DNA (the Noc-binding site; scaled: cognate 1, non-cognate 0); higher = stronger binding
Conditions: with NBS DNA site
Procedure, shortened: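 The reporter was HIS3, with the binding site 19 bp from the promoter, in E. coli USO used for bacterial one-hybrid selection of Caulobacter ParB libraries with four specificity codons randomised. Growth was on M9 lacking histidine, with 0.1 mM IPTG and 5 mM 3-AT, for 48 hours at 37°C. Illumina sequencing covered plasmids before and after selection; three replicate libraries were pooled and variants with under 10 reads dropped. A fitness score is the log change in variant-to-wild-type read ratio, rescaled to the cognate and non-cognate references.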

Variant	one-hybrid fitness for binding NBS DNA
QCGQ	0.24
QRGP	0.301
QSGQ	≤ 0.2
QRGC	0.402
QPGC	≤ 0.2
QCGM	≤ 0.2
QSGM	≤ 0.2
QRGD	0.293
QRGM	0.436
QCGC	0.244
QRGQ	0.435
QRGS	0.7
VHHD	≤ 0.2
KQFT	≤ 0.2
IGSG	≤ 0.2
ERAV	≤ 0.2
LHVR	≤ 0.2
AGVC	≤ 0.2
QSQV	≤ 0.2
LPLC	≤ 0.2
DDTM	≤ 0.2
HYPY	≤ 0.2
IAHC	≤ 0.2
SVFR	≤ 0.2

Variant	one-hybrid fitness for binding NBS DNA
YVTV	≤ 0.2
PPVI	≤ 0.2
KLLL	≤ 0.2
QRIT	0.678
QRPT	0.576
QRPG	≤ 0.2
QSIT	0.353
QRIP	≤ 0.2
QCIT	0.432
QPIT	≤ 0.2
QAPT	0.23
RPKK	≤ 0.2
VPVE	≤ 0.2
TFHR	≤ 0.2
VTIG	≤ 0.2
DETM	≤ 0.2
LSSE	≤ 0.2
IPSD	≤ 0.2
QSDH	≤ 0.2
QPKS	≤ 0.2
QSVH	≤ 0.2
QSKS	0.645
QIKN	0.223
QNKS	0.355

Variant	one-hybrid fitness for binding NBS DNA
QIVS	≤ 0.2
QCKS	0.711
QSKH	0.587
QIKS	0.497
TVQG	≤ 0.2
DATH	≤ 0.2
YDTE	≤ 0.2
TATG	≤ 0.2
KRHE	≤ 0.2
MHPT	≤ 0.2
RINQ	≤ 0.2
QTFG	≤ 0.2
QTFF	≤ 0.2
QTAY	0.306
QTAQ	0.251
QTFR	0.584
QTAR	0.768
SPYR	≤ 0.2
SHAM	≤ 0.2
QYRA	0.558
QYKA	0.531
QYYA	0.271
QYDA	≤ 0.2
QYVA	≤ 0.2

Variant	one-hybrid fitness for binding NBS DNA
QYNA	0.269
QPFC	≤ 0.2
FPTR	≤ 0.2
KLDM	≤ 0.2
RCAY	≤ 0.2
RRSY	0.393
RRHY	0.452
RRQY	0.525
RCSY	≤ 0.2
RSSY	≤ 0.2
RCHY	0.215
RRFY	0.314
RPQY	≤ 0.2
RCQY	≤ 0.2
RRAY	0.405
RSHY	≤ 0.2
SRQM	≤ 0.2
LMKG	≤ 0.2
SMNN	≤ 0.2
YTVM	≤ 0.2
DLVK	≤ 0.2
HQPS	≤ 0.2
VMQT	≤ 0.2
SRLY	≤ 0.2

Variant	one-hybrid fitness for binding NBS DNA
RIDV	≤ 0.2
AWTG	≤ 0.2
PYAQ	≤ 0.2
HRAG	≤ 0.2
RNYQ	≤ 0.2
RCNY	0.221
RRRY	0.798
RRNY	0.589
RRDY	0.306
RRYY	0.349
RCRY	0.363
WRPY	≤ 0.2
LPLQ	≤ 0.2
QRVR	0.839
QRKR	1.08
QWKR	0.356
NRKR	0.309
YQNG	≤ 0.2
TVTR	≤ 0.2
LWNE	≤ 0.2
YAMR	≤ 0.2
YPHD	≤ 0.2
LNNS	≤ 0.2
RSGW	≤ 0.2

Variant	one-hybrid fitness for binding NBS DNA
YQIT	≤ 0.2
RFAL	≤ 0.2
AGTL	≤ 0.2
QHKG	0.345
QHVQ	0.283
QHKD	≤ 0.2
QHYQ	≤ 0.2
QHKP	0.255
QHKH	0.546
QHKF	0.297
QHKN	0.427
QHKS	0.655
QHKQ	0.404
QHVN	≤ 0.2
QHDH	≤ 0.2
KHEE	≤ 0.2
SFKI	≤ 0.2
QVDA	≤ 0.2
RIMY	≤ 0.2
HVLC	≤ 0.2
GDVT	≤ 0.2
GYMF	≤ 0.2
KQWT	≤ 0.2
QQLT	0.45

Variant	one-hybrid fitness for binding NBS DNA
KQRT	0.225
QQRT	0.8
QQLN	≤ 0.2
QQEI	≤ 0.2
QQWT	0.44
QQWC	≤ 0.2
QQET	0.371
NQRT	≤ 0.2
QQES	0.23
QQLD	≤ 0.2
FLTY	≤ 0.2
KTPC	≤ 0.2
PLQH	≤ 0.2
TATP	≤ 0.2
MRTF	≤ 0.2
QQYT	0.473
QQHC	≤ 0.2
QQGM	0.202
QQHM	≤ 0.2
QQQM	≤ 0.2
DQYT	≤ 0.2
QQQY	0.247
QQHT	0.535
QQGD	≤ 0.2

Variant	one-hybrid fitness for binding NBS DNA
QQQT	0.449
QQGT	0.475
SAFG	≤ 0.2
IKRQ	≤ 0.2
STKR	0.254
FDSL	≤ 0.2
VKGK	≤ 0.2
DTSI	≤ 0.2
QQST	0.516
QQCT	0.528
QQSD	≤ 0.2
QQCS	0.356
QQCN	≤ 0.2
QQSP	≤ 0.2
QYKL	0.246
QYLN	≤ 0.2
QYGY	≤ 0.2
QYLD	≤ 0.2
QYKE	0.213
QYVY	≤ 0.2
QYDY	≤ 0.2
QYFY	≤ 0.2
QYKN	0.366
QYKY	0.479

Variant	one-hybrid fitness for binding NBS DNA
QYRY	0.486
QYLT	0.383
VANF	≤ 0.2
NCLY	≤ 0.2
QFRV	≤ 0.2
SHNY	≤ 0.2
QQPF	≤ 0.2
TSAQ	≤ 0.2
HDDG	≤ 0.2
CDFR	≤ 0.2
SYFG	≤ 0.2
LSYG	≤ 0.2
QYWT	0.378
QYPM	≤ 0.2
QYWN	≤ 0.2
QYCG	≤ 0.2
QYLM	≤ 0.2
QYKH	0.569
QYCY	≤ 0.2
QYKF	0.229
QYCT	0.419
QYKM	0.369
QYKG	0.294
QYWY	≤ 0.2

Variant	one-hybrid fitness for binding NBS DNA
LVLD	≤ 0.2
GKTG	≤ 0.2
TVSI	≤ 0.2
MEAE	≤ 0.2
YPFW	≤ 0.2
SPYH	≤ 0.2
HDPT	≤ 0.2
NGHF	≤ 0.2
GEAN	≤ 0.2
SSSE	≤ 0.2
QYHQ	≤ 0.2
QYPT	0.255
QYKK	0.398
QYKT	0.722
QYRK	0.36
QYSS	0.357
QYVT	0.363
QYSH	≤ 0.2
QYST	0.413
QYHC	≤ 0.2
QYYK	≤ 0.2
QYHT	0.417
VTAR	≤ 0.2
SYLG	≤ 0.2

Variant	one-hybrid fitness for binding NBS DNA
HAQP	≤ 0.2
GPML	≤ 0.2
SDVP	≤ 0.2
IIPF	≤ 0.2
PDHK	≤ 0.2
MVPA	≤ 0.2
MAQR	≤ 0.2
QYFT	0.335
QYRT	0.733
QYIT	0.355
QYYM	≤ 0.2
QYAT	0.427
QYRM	0.394
QYKP	0.232
QYKD	0.212
QYYT	0.352
QYAS	0.327
QYDM	≤ 0.2
QYKS	0.643
SPCH	≤ 0.2
YMAS	≤ 0.2
ELYR	≤ 0.2
YQKG	≤ 0.2
QERT	≤ 0.2

Variant	one-hybrid fitness for binding NBS DNA
TNGI	≤ 0.2
RKAP	≤ 0.2
RKAD	≤ 0.2
RKAS	0.597
RKFN	≤ 0.2
RKFS	0.435
RKFP	≤ 0.2
EDSG	≤ 0.2
VTLK	≤ 0.2
ISMT	≤ 0.2
SRDR	≤ 0.2
QCYN	≤ 0.2
QSDN	≤ 0.2
QPRN	≤ 0.2
QSRN	0.374
QSYN	≤ 0.2
QCRN	0.482
KTCN	≤ 0.2
LIAD	≤ 0.2
LNLA	≤ 0.2
QQYI	≤ 0.2
QQVI	≤ 0.2
QQRI	0.383
QQFI	≤ 0.2

Variant	one-hybrid fitness for binding NBS DNA
QQKI	0.399
QQDI	≤ 0.2
ESLH	≤ 0.2
QARN	0.349
QARS	0.644
QARH	0.529
QAIS	≤ 0.2
QAYS	0.305
QAYH	≤ 0.2
TNFS	≤ 0.2
TAIV	≤ 0.2
LTFR	≤ 0.2
SLFT	≤ 0.2
ITST	≤ 0.2
SLTL	≤ 0.2
QRNE	0.276
QRDS	0.468
QRNF	0.327
QPDS	≤ 0.2
QRNS	0.716
